# Results: PubChem BioAssay AID1851 (National Center for Advancing Translational Sciences (NCATS), 2009)
# Values joined by “and” are separate entries in the source; they are usually repeats but may differ in a detail not shown here. Equal entries are not always repeated. About 5,800 (36%) of roughly 16,000 compounds were called active. Not shown: some 23% with an inconclusive outcome. Calls come from the whole dose curve; as a rule, active = well fitted curve in the direction sought with a large enough effect; inconclusive = small, poorly fitted or top-dose-only effect, or effect the other way; inactive = no such curve, though single readings can be large or run the other way. The list shows a part of the results. More than one record can exist for a structure, and the calls need not agree.
# Biological target: Cytochrome P450 2C19 (Homo sapiens) (UniProt P33261)
# Assay: Cytochrome panel assay with activity outcomes
# Conditions: recombinant CYP, pro-luciferin dealkylation, luminescence, p450-cyp2c19; series mostly up to 57.1 µM; activity, negative = inhibition: at the top concentration
# % is set by controls: 0 for no effect and ±100 for the full control effect.
# Cytochrome P450 2C19 (Homo sapiens), sequence (P33261 whole entry, looked up): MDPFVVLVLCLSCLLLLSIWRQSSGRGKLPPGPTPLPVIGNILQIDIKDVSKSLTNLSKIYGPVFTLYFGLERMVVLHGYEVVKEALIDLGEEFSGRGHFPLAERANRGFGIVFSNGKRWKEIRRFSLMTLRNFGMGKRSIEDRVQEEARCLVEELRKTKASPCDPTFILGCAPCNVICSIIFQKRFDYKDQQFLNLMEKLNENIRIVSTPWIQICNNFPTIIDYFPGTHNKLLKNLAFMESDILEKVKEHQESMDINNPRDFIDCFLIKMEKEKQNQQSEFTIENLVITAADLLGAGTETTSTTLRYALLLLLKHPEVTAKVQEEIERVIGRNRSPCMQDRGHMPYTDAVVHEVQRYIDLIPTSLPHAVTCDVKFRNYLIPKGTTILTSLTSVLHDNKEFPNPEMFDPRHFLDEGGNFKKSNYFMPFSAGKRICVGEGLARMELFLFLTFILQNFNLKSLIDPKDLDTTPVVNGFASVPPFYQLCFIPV
SMILES,"activity, negative = inhibition",AC50
COc1ccc2c(c1O)-c1c(OC)c(OC)cc3c1[C@H](C2)N(C)CC3,-24.7% [at 25.6 µM] (inactive),–
CCCCCCCCCCCCCC(=O)O[C@H]1[C@@H](C)[C@@]2(O)[C@@H](C=C(CO)C[C@]3(O)C(=O)C(C)=C[C@@H]23)C2C(C)(C)[C@]21OC(C)=O (stereo partly specified),-27% (inactive),–
CCNC(=O)[C@@H]1O[C@@H](n2cnc3c(N)ncnc32)[C@H](O)[C@H]1O,-29.8% (inactive),–
Cc1c(OCC(F)(F)F)ccnc1CS(=O)c1nc2ccccc2[nH]1 (stereo unspecified),–,0.1 µM (active)
CC(=O)[C@@H]1CC[C@@H]2[C@@H]3CC=C4C[C@H](OS(=O)(=O)O)CC[C@@]4(C)[C@H]3CC[C@]21C,-13.8% (inactive),–
CCCCN(CCCC)CCC(O)c1cc2c(Cl)cc(Cl)cc2c2cc(C(F)(F)F)ccc12 (stereo unspecified),9.25% [at 25.6 µM] (inactive),–
C(#CCN1CCCC1)CN1CCCC1,-1.49% [at 25.6 µM] (inactive),–
O=[As](O)(O)c1ccc(N=Nc2ccc(O)cc2)cc1,-12.7% [at 11.4 µM] (inactive),–
COc1ccc(C(=O)NC2CC3CCCC(C2)N3CC(C)C)cc1OC (stereo unspecified),-7.42% (inactive),–
C[C@@H](Cc1ccc(OCC(=O)O)cc1)NC[C@H](O)c1cccc(Cl)c1,–,inactive and 5.01 µM (active)
Cc1ccc(CCN2CC(C(=O)N3CCC4(CC3)OCCO4)CC2=O)cc1 (stereo unspecified),-13.7% (inactive),–
CCCCC/C=C\C/C=C\C/C=C\C/C=C\CCCC(=O)NCC(=O)O,-19% (inactive),–
CNCCc1ccc(O)c(O)c1,-24.1% (inactive),–
CCOC(=O)c1[nH]c(C)c(C(=O)N2CCC3(CC2)OCCO3)c1C,–,5.01 µM (active)
NCCc1c[nH]c2ccc(O)cc12,–,inactive
CCC(=O)Nc1ccc(N2CCN(CC)CC2)c(Cl)c1,-6.94% (inactive),–
COc1cc2c(c(OC)c1OC)-c1ccc(O)c(=O)cc1[C@H](N)CC2,-2.81% [at 25.6 µM] (inactive),–
COc1ccc(C(=O)OC2C[C@H]3CC[C@@H](C2)N3C)cc1OC (stereo partly specified),-8.31% [at 25.6 µM] (inactive),–
C=C1CC[C@H](O)C/C1=C/C=C1\CCC[C@]2(C)[C@H]1CC[C@H]2[C@@H](C)CCCC(C)C,-6.46% [at 25.6 µM] (inactive),–
C[C@@H]1O[C@H](O[C@H]2C[C@@H](O)[C@@]3(CO)[C@H]4[C@@H](O)C[C@]5(C)[C@@H](C6=CC(=O)OC6)CC[C@]5(O)[C@H]4CC[C@]3(O)C2)[C@@H](O)[C@H](O)[C@@H]1O,-10.4% [at 25.6 µM] (inactive),–
CN1CCN(c2ccc([N+](=O)[O-])c(N/N=C3\CN4CCC3CC4)c2)CC1,–,7.08 µM (active)
O=C(c1ccco1)N1CCC[C@@]2(CCN(Cc3ccncc3)C2)C1,–,2.51 µM (active)
COC(=O)[C@@H]1[C@@H](O)[C@@]2(O)c3c(OC)cc(OC)cc3O[C@@]2(c2ccc(OC)cc2)[C@H]1c1ccccc1,8.06% [at 11.4 µM] (inactive),–

SMILES,"activity, negative = inhibition",AC50
COc1cc(CN2CCN(C(=O)COc3ccccc3)CC2)cc(OC)c1OC,-23.4% (inactive),–
CC(NCc1ccc(Cl)cc1)C(O)c1ccccc1 (stereo unspecified),–,0.355 µM (active)
N[C@H](CCCP(=O)(O)O)C(=O)O,-8.91% (inactive),–
C[C@@H]1O[C@@H](O[C@H]2C[C@@H](O)[C@@]3(CO)[C@H]4[C@H](O)C[C@]5(C)[C@@H](C6=CC(=O)OC6)CC[C@]5(O)[C@H]4CC[C@@]3(O)C2)[C@@H](O)[C@H](O)[C@H]1O,30.3% [at 11.4 µM] (inactive),–
N[C@H](Cn1ccc(=O)[nH]c1=O)C(=O)O,23.1% (inactive),–
CN(C)CCN(C)CCc1ccc(Cl)c(Cl)c1,–,10 µM (active)
COC(=O)C[C@](O)(CCCC(C)(C)O)C(=O)O[C@@H]1C(OC)=C[C@]23CCCN2CCc2cc4c(cc2[C@H]13)OCO4,-41% (inactive),–
C[C@]12CCC3c4ccc(OCC(=O)O)cc4CCC3C1CCC2=O (stereo partly specified),29.2% [at 11.4 µM] (inactive),–
c1ccc2c(c1)[I+]c1ccccc1-2,–,501 nM (active) and 63.1 nM (active)
O=C(Oc1ccccc1)N1CCC[C@@]2(CCN(C(c3ccccc3)c3ccccc3)C2)C1,-38.5% (inactive),–
CC(C)=C[C@H]1[C@@H](C(=O)OCc2cc3c(cc2Cl)OCO3)C1(C)C,–,1.58 µM (active)
CCN1CCN(Cc2cc(OC)c(OC)cc2[N+](=O)[O-])CC1,32.1% (inactive),–
CC(C)CCC1(CCN)C(=O)NC(=O)NC1=O,5.97% [at 11.4 µM] (inactive),–
O=C(c1ccccc1F)c1cn(Cc2ccccc2)c2ccccc12,–,1.26 µM (active)
CC(C)CN1CCCC2(CCN(C(=O)c3ccncc3)CC2)C1,-18.7% (inactive),–
CC1=CC(=O)C2=C(C)C[C@@H](O)[C@@H]3[C@@H](OC(=O)[C@H]3C)[C@H]12,-9.8% [at 25.6 µM] (inactive),–
c1ccc(C2CC2)c(OCC2=NCCN2)c1,-31.6% (inactive),–
O=P(c1ccccc1)(c1ccccc1)N1CC2(CC2)CC(O)(c2ccccc2)C1 (stereo unspecified),-42.2% (inactive),–
COc1ccc(-n2nc(C(F)(F)F)cc2-c2ccc(Cl)cc2)cc1,–,7.94 µM (active)
Oc1ccc2c3c1O[C@H]1c4[nH]c5c(c4C[C@@]4(O)[C@@H](C2)N(CC2CC2)CC[C@]314)C[C@]1(O)[C@H]2Cc3ccc(O)c4c3[C@@]1(CCN2CC1CC1)[C@@H]5O4,-41.7% (inactive),–
NCCP(=O)(O)O,26% [at 11.4 µM] (inactive),–
c1ccc(CN2CCN(Cc3ccc4c(c3)OCCO4)CC2)cc1,-23.7% (inactive),–
COC(=O)C(O)(c1c(C)[nH]c2ccccc12)C(F)(F)F (stereo unspecified),–,5.01 µM (active)
